# Active and inactive are the calls of the source. Unless noted, no rule for the calls is given here.
# Columns and labels:
# [1] = test system: XIP peptide (Xip251-270) binding; experiment: XIP fragment 251-270 binding compounds – biochemical, small-molecule microarray, fluorescence 635/667 nm, 0.1 µg/mL protein, primary screen (AID 1182); conditions: fluorescent protein binding, 635 nm, higher = more signal, called active from +8 up or from −8 down
# XIP peptide (Xip251-270) = experiment: compounds binding XIP fragment 251-270 – biochemical, small-molecule microarray, fluorescence 635/667 nm, 0.5 µg/mL protein, primary screen (AID 1183); conditions: fluorescence 635 nm, higher = more signal
# [2] = blood-stage malaria parasite viability loss – strain 3D7, DAPI fluorescence, 100 nL, primary screen (AID 1184);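 also: parasites grown inside human red blood cells in medium with human serum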; conditions: P. falciparum 3D7 growth, 3 d, higher = more signal
# [3] = target: Homeobox protein Hox-A13 (Mus musculus) (UniProt Q62424); experiment: disruptors of Hoxa13 oligonucleotide interaction – biochemical, fluorescence polarization, labeled oligonucleotide, primary screen (AID 1185); conditions: Hoxa13:DNA binding, 15 min, higher = more signal, called active from +8 up or from −8 down
# Sequence of Homeobox protein Hox-A13 (Mus musculus) (Q62424 whole entry, looked up): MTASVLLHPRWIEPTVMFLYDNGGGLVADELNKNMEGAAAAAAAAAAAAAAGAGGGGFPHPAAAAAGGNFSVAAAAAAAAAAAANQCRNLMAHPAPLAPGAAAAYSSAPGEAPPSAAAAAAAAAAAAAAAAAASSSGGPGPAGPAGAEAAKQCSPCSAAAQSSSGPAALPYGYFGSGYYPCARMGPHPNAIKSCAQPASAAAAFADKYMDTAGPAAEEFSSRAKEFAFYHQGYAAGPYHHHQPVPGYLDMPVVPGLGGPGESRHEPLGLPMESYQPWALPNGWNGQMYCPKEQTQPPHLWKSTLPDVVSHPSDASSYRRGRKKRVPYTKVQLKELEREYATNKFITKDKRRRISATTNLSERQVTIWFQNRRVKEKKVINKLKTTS
# [4] = blockers of DNA damage checkpoint Chk1 activation – imaging, HeLa, hydroxyurea, phospho-Chk1 antibody, percent positive cells, primary screen (AID 1186); conditions: hydroxyurea-induced phospho-Chk1 immunofluorescence imaging, higher = more signal
# [5] = blockers of DNA damage checkpoint Chk1 activation – imaging, HeLa, hydroxyurea, phospho-Chk1 nuclear intensity, primary screen (AID 1187); conditions: hydroxyurea-induced phospho-Chk1 immunofluorescence imaging, higher = more signal
Structure (SMILES),composite z-score [1],composite z-score (XIP peptide (Xip251-270)),z-score [2],z-score [3],z-score [4],z-score [5]
CCCC=C(CCC)[C@@H](NC(=O)c1cccs1)c1ccc(C(F)(F)F)cc1,0.0798 (inactive),0.477,-1.65,-2.14 (inactive),0.247 (inactive),0.201 (inactive)
COC(=O)[C@@]1(Cc2ccc(F)cc2)[C@H]2c3cc(C(=O)N(C)C)n(Cc4cc(F)c(F)c(F)c4)c3C[C@H]2CN1C(=O)c1ccccc1,0.0639 (inactive),0.626,-1.66,-3.48 (inactive),0.0893 (inactive),0.175 (inactive)
COCCCNC(=O)[C@@]1(C)c2ccccc2C(=O)N(C(C)C)[C@H]1c1ccc(CO)cc1,-0.102 (inactive),0.246,-0.176,-1.71 (inactive),-0.123 (inactive),-0.397 (inactive)
CCCCCCc1nc(-c2cc(C)c(OC)c(C)c2)cc2c1[Si](C(C)C)(C(C)C)OC2,-0.267 (inactive),-0.191,-2.34,-0.772 (inactive),-0.157 (inactive),-0.188 (inactive)
COc1cccc(-c2cccc(=O)o2)c1,-0.256 (inactive),0.688,0.0459,-2.09 (inactive),0.317 (inactive),-0.169 (inactive)
COC(=O)C(CC#Cc1ccc2c(c1)[C@]1(C(=O)N2)[C@H](c2ccc(OCCO)cc2)N2[C@H](c3ccccc3)[C@H](c3ccccc3)OC(=O)[C@H]2[C@@H]1C(=O)N1CCc2cc(OC)c(OC)cc2C1)C(=O)OC,0.0734 (inactive),0.78,-2,-1.29 (inactive),0.192 (inactive),0.492 (inactive)
COc1cc2c(cc1OC)CN(C(=O)[C@H]1[C@@H]3C(=O)O[C@@H](c4ccccc4)[C@@H](c4ccccc4)N3[C@@H](c3ccc(O)cc3)[C@]13C(=O)Nc1ccccc13)CC2,0.602 (inactive),0.755,-0.044,-2.37 (inactive),-0.169 (inactive),-0.238 (inactive)
COCCOC(=O)N1C(=O)[C@@]2(c3cc(C#CCNC(N)=O)ccc31)[C@H](C(=O)Nc1nc3ccccc3s1)[C@H]1C(=O)O[C@H](c3ccccc3)[C@H](c3ccccc3)N1[C@@H]2c1ccc(OCCO)cc1,0.113 (inactive),-0.221,0.764,0.886 (inactive),-0.0719 (inactive),-0.0419 (inactive)
C=CCNC(=O)[C@@H]1[C@H]2C(=O)O[C@H](c3ccccc3)[C@H](c3ccccc3)N2[C@H](c2ccccc2OCCO)[C@@]12C(=O)N(C(=O)OCCOC)c1ccccc12,3.44 (inactive),0.737,-1.16,-4.27 (inactive),0.115 (inactive),0.494 (inactive)
CN1C=C(C(=O)OCCS(C)(=O)=O)C(C(=O)OCCS(C)(=O)=O)=CC(c2ccc(CO)cc2)=CC1C1CC1 (stereo not drawn),0.943 (inactive),-0.452,-2.35,-5.4 (inactive),-1.15 (inactive),0.15 (inactive)
CCc1cccc(NC(=O)O[C@H]2[C@H](OC(=O)Nc3ccccc3-c3ccccc3)[C@@H](OC(=O)Nc3ccccc3-c3ccccc3)[C@@H](OC)O[C@@H]2CO)c1,1.04 (inactive),0.859,-1.8,-2.99 (inactive),0.167 (inactive),0.62 (inactive)
C=CCOC(=O)[C@@H]1[C@H]2C(=O)O[C@H](c3ccccc3)[C@H](c3ccccc3)N2[C@H](c2ccc(OCCOC(=O)[C@@H]3C[C@@H]4C(=O)NCC(=O)N4[C@@H]3c3ccc(O)cc3)cc2)[C@@]12C(=O)Nc1ccc(I)cc12,0.549 (inactive),0.849,-1.77,-0.29 (inactive),0.273 (inactive),0.702 (inactive)
COC(=O)C(CC#Cc1ccc2c(c1)[C@]1(C(=O)N2)[C@H](C(=O)Nc2nc3ccccc3s2)[C@H]2C(=O)O[C@H](c3ccccc3)[C@H](c3ccccc3)N2[C@@H]1c1ccccc1OCCO)C(=O)OC,1.5 (inactive),0.815,-2.02,2.38 (inactive),0.0018 (inactive),0.304 (inactive)
C=C(C)[C@@H]1CC=C(C(O)C2C=CC3C(=O)N(C)C(=O)C3N2Nc2ccccc2)CC1 (stereo partly drawn),0.469 (inactive),0.147,-0.0575,-4.59 (inactive),-0.63 (inactive),-0.968 (inactive)
CC1CC/C=C\[C@H]2OC34C=CCN(C(C)(C)C)C(=O)[C@H]3N(CCO)C(=O)[C@@H]4C2C(=O)O1 (stereo partly drawn),-0.892 (inactive),0.833,-0.162,-5.01 (inactive),-0.878 (inactive),-0.798 (inactive)
O=C1N[C@@H](Cc2ccccc2)C(=O)N2[C@@H]1C[C@@H](C(=O)O)[C@H]2c1cccc(OCCO)c1,0.779 (inactive),0.465,0.193,-3.04 (inactive),-0.22 (inactive),0.101 (inactive)
C#C[C@H](O[Si](C#Cc1ccc(Oc2ccccc2)cc1)(C(C)C)C(C)C)c1ccccc1,0.359 (inactive),-0.418,-1,-1.04 (inactive),0.179 (inactive),-0.049 (inactive)
NCCCCCCNC(=O)[C@@H]1C[C@@H]2C(=O)NCC(=O)N2[C@@H]1c1ccc(O)cc1,-0.0092 (inactive),0.755,-0.634,-1.98 (inactive),0.563 (inactive),0.457 (inactive)

# Source: PubChem BioAssay
